Results taken from the supplement of paper PMC12340641.
± gives the standard deviation of the averaged measurements.

What follows are compounds tested on HEK293FT dCK*-only (assay: relative growth in counter assay (no AraC = 100%, AraC + DMSO = 0%); higher = more growth rescue independent of IKZF1). Conditions: compound concentration: 5 uM; AraC concentration: 0.3 uM; overnight pretreatment + 4 days AraC.
Method in brief: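 Nuclei were counted by imaging after Hoechst 33342 staining on day 5, in HEK293FT cells (300/well, 384-well) expressing only an engineered kinase construct. Compound at 5 μM went in 2 h after seeding, followed after overnight at 37 °C by a nucleoside suicide substrate at 0.3 μM plus medium for 4 days. Per plate, wells lacking suicide substrate defined 100% and those with substrate plus vehicle defined 0%.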
For `CCO[C@H]1O[C@@H]2O[C@@]3(C)CC[C@H]4[C@H](C)CC[C@@H]([C@H]1C)[C@@]24OO3` [Artemotil], the “relative growth in counter assay” value was -27.3%. In the case of `c1ccc(CCCN2CCN(CCOC(c3ccccc3)c3ccccc3)CC2)cc1`, the “relative growth in counter assay” value is reported as -4.09%. `CO[C@@]12C(=COC(N)=O)c3c(O)c(N)c(C)c(O)c3N1C[C@@H]1N[C@@H]12` [Mitomycin C] was tested, and the “relative growth in counter assay” value was -25.9%. With `Fc1ccc(C(OCCN2CCN(CCCc3ccccc3)CC2)c2ccc(F)cc2)cc1` [vanoxerine] the “relative growth in counter assay” value was -32.4%. `CC(C)C[C@H](NC(=O)[C@@H](O)[C@H](N)Cc1ccccc1)C(=O)NCCOCCOCCOCC(=O)O[C@H]1CC[C@H]2[C@@H]3CC[C@H]4CC(=O)CC[C@]4(C)[C@H]3CC[C@]12C.O=C(O)C(F)(F)F` [PROTAC AR Degrader-4 (TFA)] was tested, and the “relative growth in counter assay” value was 12.3%. In the case of `Clc1ccc(C(OCCN2CCCCC2)c2ccccc2)cc1` (stereo unspecified), the “relative growth in counter assay” value is reported as -4.94%. For `Clc1ccc(N2CCN(Cc3c[nH]c4ncccc34)CC2)cc1`, the “relative growth in counter assay” value was 6.88%. For `CC[C@@H](C(N)=O)N1CCCC1=O`, the “relative growth in counter assay” value was 2.24%. `COc1ccc2c(c1)/C(=C/c1cnc[nH]1)C(=O)N2` was tested, and the “relative growth in counter assay” value was -21.6%. In the case of `CCCCCCC[n+]1ccc(-c2cc[n+](CCCCCCC)cc2)cc1`, the “relative growth in counter assay” value is reported as -12.3%. For `Fc1ccc(C(OCCN2CCN(C/C=C/c3ccccc3)CC2)c2ccc(F)cc2)cc1`, the “relative growth in counter assay” value was 4.29%. With `COc1cc2c(c(OC)c1OC)-c1ccc(OC)c(=O)cc1[C@@H](NC(C)=O)CC2` [Colchicine] the “relative growth in counter assay” value was -33.57 ± 0.13%. `CC(Cc1ccccc1)NCCC(c1ccccc1)c1ccccc1` (stereo unspecified) [prenylamine] was tested, and the “relative growth in counter assay” value was 9.26%. In the case of `C[C@@H]1C[C@@H]([C@H](O)CC2CC(=O)NC(=O)C2)C(=O)[C@@H](C)C1`, the “relative growth in counter assay” value is reported as -33.1%.

What follows are compounds tested on HEK293FT dCK*-IKZF1 (assay: relative growth recovery (pomalidomide 10 uM = 100%, DMSO = 0%); higher = more growth rescue (IKZF1 fusion degradation)). Conditions: compound concentration: 5 uM; AraC concentration: 0.3 uM; overnight pretreatment + 4 days AraC.
Method in brief: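 Means of duplicates from different days are given for growth recovery, normalised per plate against a reference degrader and vehicle. The reference degrader set the 100% level and vehicle the 0% level. HEK293FT cells stably expressing a deoxycytidine kinase–IKZF1 fusion (300/well, 384-well) received 5 μM compound 2 h after seeding and, after overnight at 37 °C, 0.3 μM of a nucleoside suicide substrate plus medium for 4 days. Nuclei stained with Hoechst 33342 were then counted by whole-well imaging on day 5.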
`C[C@]12CC[C@H](O)C[C@H]1CC[C@@H]1[C@@H]2CC[C@]2(C)[C@@H](C3=CC(=O)OC3)CC[C@]12O` [digitoxigenin] gave a relative growth recovery of -12.2%. For `Oc1c(I)cc(I)cc1I`, the relative growth recovery was 2.79%. Compound `ClC(C=C3)=C(Cl)C=[C@@]3[C@H]2C1=CC=CC=C1[C@H](NC)C2` [indatraline] has a relative growth recovery of -3.33%. `CC(=O)OC[C@]12CCC(C)=C[C@H]1O[C@@H]1[C@H](O)[C@@H](OC(C)=O)[C@@]2(C)[C@@]12CO2` [Diacetoxyscirpenol] gave a relative growth recovery of -12.7%. Compound `CC[C@H]1C2CC3[C@@H]4N(C)c5ccccc5[C@]45C[C@@H](C2C5O)N3[C@@H]1O` (stereo partly specified) has a relative growth recovery of 1.42%. In the case of `CC[C@H]1CN2CCc3cc(OC)c(OC)cc3C2C[C@@H]1CC1NCCc2cc(OC)c(OC)cc21` (stereo partly specified), the relative growth recovery is reported as -12.4%. Compound `O=c1[nH]c2ccccc2n1C1CCN(CCCC(c2ccc(F)cc2)c2ccc(F)cc2)CC1` [Pimozide] has a relative growth recovery of -1.04%. `CO[C@H]1C[C@H](O[C@H]2CC[C@@]3(C)[C@H](CC[C@@H]4[C@@H]3CC[C@]3(C)[C@@H](C5=CC(=O)OC5)[C@@H](OC(C)=O)C[C@]43O)C2)O[C@@H](C)[C@@H]1O` [Oleandrin] gave a relative growth recovery of -12.7%. Work on `O=c1[nH]c2ccccc2n1C1CCN(CCCC(c2ccc(F)cc2)c2ccc(F)cc2)CC1` yielded a relative growth recovery of 5.47%. Work on `CO[C@H]1[C@H](O)[C@H](O[C@H]2CC[C@@]3(C=O)[C@H](CC[C@@H]4[C@@H]3CC[C@]3(C)[C@@H](C5=CC(=O)OC5)CC[C@]43O)C2)O[C@@H](C)[C@@H]1O` [Peruvoside] yielded a relative growth recovery of -12.7%. Compound `COc1cc2c(c(OC)c1OC)-c1ccc(OC)c(=O)cc1[C@@H](NC(C)=O)CC2` has a relative growth recovery of -11.6%. For `c1ccc2c(c1)Sc1ccccc1N2CC1CN2CCC1CC2` (stereo unspecified) [levomequitazine], the relative growth recovery was 0.35%. In the case of `C[C@@]12C(=O)OC(=O)[C@]1(C)[C@H]1CC[C@@H]2O1` [cantharidin], the relative growth recovery is reported as -4.16%. Compound `N#Cc1cn([C@@H]2O[C@H](CO)[C@@H](O)[C@H]2O)c2ncnc(N)c12` [toyocamycin] has a relative growth recovery of -12.9%. For `O=C(CCCN1CCC(n2c(=O)[nH]c3ccccc32)CC1)c1ccc(F)cc1` [benperidol], the relative growth recovery was 1.78%. Compound `O=C1c2ccccc2C(=O)c2ccccc21` [anthraquinone] has a relative growth recovery of -0.655%. `C[C@]12CCC3C(CC[C@]4(O)C[C@@H](O)CC[C@]34C=O)[C@@]1(O)CCC2C1=CC(=O)OC1` (stereo partly specified) [Strophantidin] was tested, and the relative growth recovery was -11.4%. `C=C1[C@@H](C)[C@H]2[C@H](Cc3ccccc3)NC(=O)[C@]23OC(=O)/C=C/[C@H](O)CCC[C@@H](C)C/C=C/[C@H]3[C@@H]1O` [Cytochalasin B] was tested, and the relative growth recovery was -8.39%. Compound `NCC1(CC(=O)O)CCCCC1` has a relative growth recovery of -0.56%. With `CC[C@@]1(C2O[C@@H](C3O[C@@](O)(CO)[C@H](C)C[C@@H]3C)C[C@@H]2C)CC[C@H]([C@]2(C)CC[C@]3(C[C@H](O)[C@@H](C)[C@@H]([C@@H](C)[C@@H](OC)[C@H](C)C(=O)O)O3)O2)O1` (stereo partly specified) the relative growth recovery was -0.68%. In the case of `N=C(Nc1ccccc1)Nc1ccccc1` [diphenylguanidine], the relative growth recovery is reported as -1.17%. For `C[C@H]1CCC/C=C/C2C[C@H](O)C[C@H]2[C@H](O)/C=C/C(=O)O1` (stereo partly specified) [brefeldin-a], the relative growth recovery was -10%. `CCCCC1(C2CCCC2)Cc2cc(OCCCC(=O)O)c(Cl)c(Cl)c2C1=O` (stereo unspecified) was tested, and the relative growth recovery was 0.8%. For `CCO[C@H]1O[C@@H]2O[C@@]3(C)CC[C@H]4[C@H](C)CC[C@@H]([C@H]1C)[C@@]24OO3` [Artemotil], the relative growth recovery was -5.64%. `c1ccc(CCCN2CCN(CCOC(c3ccccc3)c3ccccc3)CC2)cc1` gave a relative growth recovery of 3.4%. `CO[C@@]12C(=COC(N)=O)c3c(O)c(N)c(C)c(O)c3N1C[C@@H]1N[C@@H]12` [Mitomycin C] gave a relative growth recovery of -6.43%. `Fc1ccc(C(OCCN2CCN(CCCc3ccccc3)CC2)c2ccc(F)cc2)cc1` [vanoxerine] was tested, and the relative growth recovery was -10.5%. In the case of `CC(C)C[C@H](NC(=O)[C@@H](O)[C@H](N)Cc1ccccc1)C(=O)NCCOCCOCCOCC(=O)O[C@H]1CC[C@H]2[C@@H]3CC[C@H]4CC(=O)CC[C@]4(C)[C@H]3CC[C@]12C.O=C(O)C(F)(F)F` [PROTAC AR Degrader-4 (TFA)], the relative growth recovery is reported as 8.26%. Compound `Clc1ccc(C(OCCN2CCCCC2)c2ccccc2)cc1` (stereo unspecified) has a relative growth recovery of -0.525%. `Clc1ccc(N2CCN(Cc3c[nH]c4ncccc34)CC2)cc1` gave a relative growth recovery of 2.15%. Work on `CC[C@@H](C(N)=O)N1CCCC1=O` yielded a relative growth recovery of 0.38%. Work on `COc1ccc2c(c1)/C(=C/c1cnc[nH]1)C(=O)N2` yielded a relative growth recovery of -7.43%. Work on `CCCCCCC[n+]1ccc(-c2cc[n+](CCCCCCC)cc2)cc1` yielded a relative growth recovery of -3.88%. In the case of `Fc1ccc(C(OCCN2CCN(C/C=C/c3ccccc3)CC2)c2ccc(F)cc2)cc1`, the relative growth recovery is reported as 8.18%. `COc1cc2c(c(OC)c1OC)-c1ccc(OC)c(=O)cc1[C@@H](NC(C)=O)CC2` [Colchicine] gave a relative growth recovery of -12.2 ± 0.36%. Compound `CC(Cc1ccccc1)NCCC(c1ccccc1)c1ccccc1` (stereo unspecified) [prenylamine] has a relative growth recovery of -0.73%. Work on `C[C@@H]1C[C@@H]([C@H](O)CC2CC(=O)NC(=O)C2)C(=O)[C@@H](C)C1` yielded a relative growth recovery of -12%.
